# In article PMC9911399, “Two distinct binding modes provide the RNA-binding protein RbFox with extraordinary sequence specificity”:
# Changes are numbered by the printed parent chain; changes in the protein carry UniProt numbers. Whole data set: some 16,000 sequences, median “ka relative to ugcaugu” near 0.0091, cut for the highest 2% near 0.032. Shown is part of a subset that was picked to be rich in the highest values.
# T1: RBFOX1 RRM (Homo sapiens, UniProt Q9NWB1 109-208)
# T1 sequence: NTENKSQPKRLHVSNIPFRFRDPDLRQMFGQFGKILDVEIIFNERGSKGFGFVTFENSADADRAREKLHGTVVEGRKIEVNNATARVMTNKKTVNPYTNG
# B1: CGUUGCG (DNA:RNA)
# RNA: GGGAGACCGGAAUUCAGAUUGUCCCGUUGCGUUAAAUCCCGUCGUAGCCACCA
# DNA 1: CAATCTGAATTCCGGTCTCCC
# DNA 2: TGGTGGCTACGACGGGATT
# B2: UGCGUUG (DNA:RNA)
# RNA: B1 RNA with C25U, U27C, U28G, G29U, C30U
# DNA 1: CAATCTGAATTCCGGTCTCCC
# DNA 2: TGGTGGCTACGACGGGATT
# B3: UGUUGCG (DNA:RNA)
# RNA: B1 RNA with C25U
# DNA 1: CAATCTGAATTCCGGTCTCCC
# DNA 2: TGGTGGCTACGACGGGATT
# B4: AAUGGAA (DNA:RNA)
# RNA: B1 RNA with C25A, G26A, U28G, C30A, G31A
# DNA 1: CAATCTGAATTCCGGTCTCCC
# DNA 2: TGGTGGCTACGACGGGATT
# B5: GUGCUCC (DNA:RNA)
# RNA: B1 RNA with C25G, G26U, U27G, U28C, G29U, G31C
# DNA 1: CAATCTGAATTCCGGTCTCCC
# DNA 2: TGGTGGCTACGACGGGATT
# B6: UGCUCCC (DNA:RNA)
# RNA: B1 RNA with C25U, U27C, G29C, G31C
# DNA 1: CAATCTGAATTCCGGTCTCCC
# DNA 2: TGGTGGCTACGACGGGATT
# B7: UGCUCCG (DNA:RNA)
# RNA: B1 RNA with C25U, U27C, G29C
# DNA 1: CAATCTGAATTCCGGTCTCCC
# DNA 2: TGGTGGCTACGACGGGATT
# B8: UGGCUCC (DNA:RNA)
# RNA: B1 RNA with C25U, U27G, U28C, G29U, G31C
# DNA 1: CAATCTGAATTCCGGTCTCCC
# DNA 2: TGGTGGCTACGACGGGATT
# B9: UGGCCCG (DNA:RNA)
# RNA: B1 RNA with C25U, U27G, U28C, G29C
# DNA 1: CAATCTGAATTCCGGTCTCCC
# DNA 2: TGGTGGCTACGACGGGATT
# B10: CGUGCUC (DNA:RNA)
# RNA: B1 RNA with U28G, G29C, C30U, G31C
# DNA 1: CAATCTGAATTCCGGTCTCCC
# DNA 2: TGGTGGCTACGACGGGATT
# B11: UGGCUCG (DNA:RNA)
# RNA: B1 RNA with C25U, U27G, U28C, G29U
# DNA 1: CAATCTGAATTCCGGTCTCCC
# DNA 2: TGGTGGCTACGACGGGATT
# B12: GUGCUCU (DNA:RNA)
# RNA: B1 RNA with C25G, G26U, U27G, U28C, G29U, G31U
# DNA 1: CAATCTGAATTCCGGTCTCCC
# DNA 2: TGGTGGCTACGACGGGATT
# B13: GUGCUCG (DNA:RNA)
# RNA: B1 RNA with C25G, G26U, U27G, U28C, G29U
# DNA 1: CAATCTGAATTCCGGTCTCCC
# DNA 2: TGGTGGCTACGACGGGATT
# B14: CGCUACC (DNA:RNA)
# RNA: B1 RNA with U27C, G29A, G31C
# DNA 1: CAATCTGAATTCCGGTCTCCC
# DNA 2: TGGTGGCTACGACGGGATT
# B15: AGAGCCU (DNA:RNA)
# RNA: B1 RNA with C25A, U27A, U28G, G29C, G31U
# DNA 1: CAATCTGAATTCCGGTCTCCC
# DNA 2: TGGTGGCTACGACGGGATT
# B16: UAUGCGC (DNA:RNA)
# RNA: B1 RNA with C25U, G26A, U28G, G29C, C30G, G31C
# DNA 1: CAATCTGAATTCCGGTCTCCC
# DNA 2: TGGTGGCTACGACGGGATT
# B17: CUUCGUU (DNA:RNA)
# RNA: B1 RNA with G26U, U28C, C30U, G31U
# DNA 1: CAATCTGAATTCCGGTCTCCC
# DNA 2: TGGTGGCTACGACGGGATT
# B18: UCCGGCC (DNA:RNA)
# RNA: B1 RNA with C25U, G26C, U27C, U28G, G31C
# DNA 1: CAATCTGAATTCCGGTCTCCC
# DNA 2: TGGTGGCTACGACGGGATT
# B19: UUACUUG (DNA:RNA)
# RNA: B1 RNA with C25U, G26U, U27A, U28C, G29U, C30U
# DNA 1: CAATCTGAATTCCGGTCTCCC
# DNA 2: TGGTGGCTACGACGGGATT
# B20: GAGUGAG (DNA:RNA)
# RNA: B1 RNA with C25G, G26A, U27G, C30A
# DNA 1: CAATCTGAATTCCGGTCTCCC
# DNA 2: TGGTGGCTACGACGGGATT
# B21: CAGGUUU (DNA:RNA)
# RNA: B1 RNA with G26A, U27G, U28G, G29U, C30U, G31U
# DNA 1: CAATCTGAATTCCGGTCTCCC
# DNA 2: TGGTGGCTACGACGGGATT
# B22: CGCCAGG (DNA:RNA)
# RNA: B1 RNA with U27C, U28C, G29A, C30G
# DNA 1: CAATCTGAATTCCGGTCTCCC
# DNA 2: TGGTGGCTACGACGGGATT
# B23: GGAGCUU (DNA:RNA)
# RNA: B1 RNA with C25G, U27A, U28G, G29C, C30U, G31U
# DNA 1: CAATCTGAATTCCGGTCTCCC
# DNA 2: TGGTGGCTACGACGGGATT
# B24: GGGAGCU (DNA:RNA)
# RNA: B1 RNA with C25G, U27G, U28A, G31U
# DNA 1: CAATCTGAATTCCGGTCTCCC
# DNA 2: TGGTGGCTACGACGGGATT
# B25: GGAAGCU (DNA:RNA)
# RNA: B1 RNA with C25G, U27A, U28A, G31U
# DNA 1: CAATCTGAATTCCGGTCTCCC
# DNA 2: TGGTGGCTACGACGGGATT
# B26: GGGAAGC (DNA:RNA)
# RNA: B1 RNA with C25G, U27G, U28A, G29A, C30G, G31C
# DNA 1: CAATCTGAATTCCGGTCTCCC
# DNA 2: TGGTGGCTACGACGGGATT
# B27: GGGGAGC (DNA:RNA)
# RNA: B1 RNA with C25G, U27G, U28G, G29A, C30G, G31C
# DNA 1: CAATCTGAATTCCGGTCTCCC
# DNA 2: TGGTGGCTACGACGGGATT
# B28: CGGAAGC (DNA:RNA)
# RNA: B1 RNA with U27G, U28A, G29A, C30G, G31C
# DNA 1: CAATCTGAATTCCGGTCTCCC
# DNA 2: TGGTGGCTACGACGGGATT
# B29: GGGAACU (DNA:RNA)
# RNA: B1 RNA with C25G, U27G, U28A, G29A, G31U
# DNA 1: CAATCTGAATTCCGGTCTCCC
# DNA 2: TGGTGGCTACGACGGGATT
# B30: CGGAACU (DNA:RNA)
# RNA: B1 RNA with U27G, U28A, G29A, G31U
# DNA 1: CAATCTGAATTCCGGTCTCCC
# DNA 2: TGGTGGCTACGACGGGATT
# B31: GGAGAGC (DNA:RNA)
# RNA: B1 RNA with C25G, U27A, U28G, G29A, C30G, G31C
# DNA 1: CAATCTGAATTCCGGTCTCCC
# DNA 2: TGGTGGCTACGACGGGATT
# B32: CGGAGCU (DNA:RNA)
# RNA: B1 RNA with U27G, U28A, G31U
# DNA 1: CAATCTGAATTCCGGTCTCCC
# DNA 2: TGGTGGCTACGACGGGATT
# B33: CGGGAGC (DNA:RNA)
# RNA: B1 RNA with U27G, U28G, G29A, C30G, G31C
# DNA 1: CAATCTGAATTCCGGTCTCCC
# DNA 2: TGGTGGCTACGACGGGATT
# B34: GGAACUU (DNA:RNA)
# RNA: B1 RNA with C25G, U27A, U28A, G29C, C30U, G31U
# DNA 1: CAATCTGAATTCCGGTCTCCC
# DNA 2: TGGTGGCTACGACGGGATT
# Biological target: T1, RBFOX1 RRM
# Test: EMSA; HiTS-Eq, 1 nM pool, 10 min; buffer printed only for the single-RNA assays: 10 mM Tris pH 7.5, 150 mM NaCl, 3.4 mM EDTA, 0.001% NP-40, 30 C
# Details: tags: His6 N-terminal (pET28a); label: 5' 32P
# In short: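 Purified RbFox RRM, wild type or mutant, was incubated for 10 min in 50 µL with 1 nM of a 5′-radiolabelled RNA pool carrying 7 randomized nucleotides, whose flanks were annealed to DNA oligonucleotides, over a series of increasing protein concentrations. Unbound RNA was resolved on 8% native PAGE, cut out, reverse-transcribed, barcoded by PCR and sequenced on an Illumina HiSeq 2500. Relative association constants were derived from changes in read counts for each RNA species versus the control reaction and normalised to the cognate motif.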
row,Binder,binding signal
1,B1,0.0173 KA relative to UGCAUGU
2,B2,0.0296 KA relative to UGCAUGU
3,B3,0.0326 KA relative to UGCAUGU
4,B4,0.00264 KA relative to UGCAUGU
5,B5,0.0357 KA relative to UGCAUGU
6,B6,0.00242 KA relative to UGCAUGU
7,B7,0.0132 KA relative to UGCAUGU
8,B8,0.00985 KA relative to UGCAUGU
9,B9,0.0217 KA relative to UGCAUGU
10,B10,0.0133 KA relative to UGCAUGU
11,B11,0.0396 KA relative to UGCAUGU
12,B12,0.0226 KA relative to UGCAUGU
13,B13,0.0432 KA relative to UGCAUGU
14,B14,0.00834 KA relative to UGCAUGU
15,B15,0.00804 KA relative to UGCAUGU
16,B16,0.0181 KA relative to UGCAUGU
17,B17,0.0135 KA relative to UGCAUGU

row,Binder,binding signal
1,B18,0.00966 KA relative to UGCAUGU
2,B19,0.0182 KA relative to UGCAUGU
3,B20,0.0102 KA relative to UGCAUGU
4,B21,0.0116 KA relative to UGCAUGU
5,B22,0.0105 KA relative to UGCAUGU
6,B23,0.0232 KA relative to UGCAUGU
7,B24,0.035 KA relative to UGCAUGU
8,B25,0.0135 KA relative to UGCAUGU
9,B26,0.036 KA relative to UGCAUGU
10,B27,0.0326 KA relative to UGCAUGU
11,B28,0.0209 KA relative to UGCAUGU
12,B29,0.0404 KA relative to UGCAUGU
13,B30,0.0254 KA relative to UGCAUGU
14,B31,0.0169 KA relative to UGCAUGU
15,B32,0.0245 KA relative to UGCAUGU
16,B33,0.0286 KA relative to UGCAUGU
17,B34,0.0138 KA relative to UGCAUGU
